The source of these data is publication PMC7819943, “Rice protein-binding microarrays: a tool to detect cis-acting elements near promoter regions in rice”.

In all, about 68,000 sequences were measured (“fluorescence intensity (a.u.)”: median about 9,100, highest 2% from about 16,000 on). The sample holds the highest values, similar sequences and a random draw of the others, so the mix is not that of the screen.

OsWRKY34, sequence (Q0JBA9 entry or part of it): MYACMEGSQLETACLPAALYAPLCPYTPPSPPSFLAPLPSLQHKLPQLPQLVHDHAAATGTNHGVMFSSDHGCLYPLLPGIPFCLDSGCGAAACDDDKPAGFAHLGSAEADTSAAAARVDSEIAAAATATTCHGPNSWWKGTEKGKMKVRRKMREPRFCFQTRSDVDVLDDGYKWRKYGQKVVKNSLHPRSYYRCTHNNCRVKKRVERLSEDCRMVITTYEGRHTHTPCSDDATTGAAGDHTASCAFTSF

The assay concerns the target OsWRKY34 (Oryza sativa, UniProt Q0JBA9 1-250). The experiment in a line: protein-binding microarray (RPBM); PBS, 2% BSA, 51.3 ng/ul salmon testes DNA, 50 uM zinc acetate, 200 nM TF, 25 C, 1 h; high values mean tight binding. Conditions: protein: recombinant; tags: N-terminal polyhistidine and DsRed monomer fusion (pET32a); label: CyDye5-dUTP incorporated in the synthesized complementary strand; 3' TTTTT single-stranded linker to array surface; dsDNA, one strand shown. In outline: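 Ni–NTA purification followed expression in E. coli BL21-CodonPlus of transcription factors fused N-terminally to a polyhistidine tag and DsRed. At 200 nM in PBS with 2% BSA, salmon testes DNA and 50 µM zinc acetate, the protein was incubated for 1 h at 25 °C with a custom Agilent array that had been primer-extended with Cy5-dUTP and blocked with 2% BSA. After washing, the array was read on an Axon 4000B scanner. The binding signal is per-feature fluorescence intensity in arbitrary units.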
For “GCTCTCTTCTCGCCGCCTCGGCCTCGCCGCCGTGGCCGCCCGGAGTCACCTAGTGCAG”, the binding signal is 9500 fluorescence intensity (a.u.). To “TTGTAGTACTAGGTCGTATCTAATACTAGTTGATTTTTTACGGAGTCACCTAGTGCAG” belongs 8190 fluorescence intensity (a.u.); to “GGGTACAGGGGTGGGGACTTGGGTGTGTTGTGGTGGTTACCGGAGTCACCTAGTGCAG”, 12400 fluorescence intensity (a.u.).

Regarding “CGTCTTTTCTCCTTGTCTTGCTAGCCATATCAACGGAAGGCGGAGTCACCTAGTGCAG”, the binding signal is 8080 fluorescence intensity (a.u.). Consider “CGTGGGTAATTTGGTTCCTCTTCTTTTTTTGGCTTCCTTTCGGAGTCACCTAGTGCAG”, for which the binding signal was 8440 fluorescence intensity (a.u.). On to “ACTTGTATTCTTCCTCGTCTTCCTCTTCTGTATTTCTGGTCGGAGTCACCTAGTGCAG”, for which the binding signal was 8140 fluorescence intensity (a.u.). To “CGGCGGGCGGGAGGGCGGCGTTGATTTCGTTGGGGTTTGCCGGAGTCACCTAGTGCAG” belongs 19100 fluorescence intensity (a.u.); to “ATGGGGTGTTTTTTTTTTCGCTATATTCTCTTAGAACTGTCGGAGTCACCTAGTGCAG”, 18000 fluorescence intensity (a.u.); to “GTGATAGAAAAGTTGTGTGTGTATGAAATGTTTGATGCGACGGAGTCACCTAGTGCAG”, 8750 fluorescence intensity (a.u.).

“TTTCTACACCCTGTAGATCCTTGGACCCACATGCAGACCACGGAGTCACCTAGTGCAG”: the binding signal was 8730 fluorescence intensity (a.u.). The result for “AACTATTTTCATCCCTCGAGGACATATCTCCTCGTTGTTTCGGAGTCACCTAGTGCAG” reads 11100 fluorescence intensity (a.u.); that for “CTTTTCCTGCTTGGTTCGTTACTCCTGTTTAATTATTATTCGGAGTCACCTAGTGCAG”, 14600 fluorescence intensity (a.u.). The result for “AGGCGAGCGAGACGGCGGCGGGCGGGCGGGGCGGGCGACGCGGAGTCACCTAGTGCAG” reads 14800 fluorescence intensity (a.u.).

Consider “GGGAGTAGTATTGATTTGACCATCGTTGACCAAGAATAAGCGGAGTCACCTAGTGCAG”, for which the binding signal is 17400 fluorescence intensity (a.u.).

In the case of “ACACCGGCCGCCGAGCTCGCCTCCTCTCTTGTCGCCCACACGGAGTCACCTAGTGCAG”, the binding signal was 10100 fluorescence intensity (a.u.). The result for “TATATATATATATATATATATATATATATATGGTGGTGTTCGGAGTCACCTAGTGCAG” reads 20500 fluorescence intensity (a.u.); that for “CTGTCTTCACCGTGCCGCTCCTTTCCTTCCATTTCATCTCCGGAGTCACCTAGTGCAG”, 8440 fluorescence intensity (a.u.).

Take “GGAGCGATGACGTTCTATACCTTCGGCCTTCGTTTGACCGCGGAGTCACCTAGTGCAG”: the binding signal was 10600 fluorescence intensity (a.u.). The result for “AATTCCGGTGGTTCACCGCCGGTGAGGGTTGGAGGAGGGGCGGAGTCACCTAGTGCAG” reads 8160 fluorescence intensity (a.u.); that for “TTTGTTCTCTTTTATATGTAACACTTGCATATTTACCTTCCGGAGTCACCTAGTGCAG”, 8980 fluorescence intensity (a.u.). As for “AAGAATTTTGCTTTGGTTCAACCTTTTTTCTCTTCTTTCTCGGAGTCACCTAGTGCAG”, the binding signal is 11300 fluorescence intensity (a.u.). To “GCCGGCGGCAGGGTGGGGCGGGGACGCCTGCCGGCGTCGGCGGAGTCACCTAGTGCAG” belongs 9860 fluorescence intensity (a.u.); to “TTCAAATTGTTGCTGCTCTGTGCTAGCCTTTTCATATTGACGGAGTCACCTAGTGCAG”, 9110 fluorescence intensity (a.u.).

For “CTCCCTCTGTTTCAAAATATTTGACACTGTTGACTTTTTACGGAGTCACCTAGTGCAG”, the binding signal was 11000 fluorescence intensity (a.u.). To “AATAATAAGAACGGTCAAACATATGCTAAAAAGTCAACGGCGGAGTCACCTAGTGCAG” belongs 11500 fluorescence intensity (a.u.); to “CTCGATTCTTCTGCAGCTGGGCGGGAGGGGAGGCGTGGCGCGGAGTCACCTAGTGCAG”, 18300 fluorescence intensity (a.u.). The result for “TCTCACTCTCTCACACACACACTCTCTCTCTCTGCTAGCTCGGAGTCACCTAGTGCAG” reads 9820 fluorescence intensity (a.u.); that for “CAAAATGTTTGACATCGTTGACTTTTTAGCACATGTTTGACGGAGTCACCTAGTGCAG”, 15300 fluorescence intensity (a.u.); that for “CGACTTTGTTTTACCATTGTTTTTTTTGTCTTGTTTTAGTCGGAGTCACCTAGTGCAG”, 10600 fluorescence intensity (a.u.). Consider “TCTGTATATATTACTACTTGCGTTTCTCTTTCTTTCTTCCCGGAGTCACCTAGTGCAG”, for which the binding signal is 11000 fluorescence intensity (a.u.). The result for “CGTCTTAGTTACCCTTCTACTCCTATCGCTCGATCGCCTCCGGAGTCACCTAGTGCAG” reads 8380 fluorescence intensity (a.u.).

With “AATTTCGGAAGGGTTGGTTTAGGCAGTAATATTCTCCATTCGGAGTCACCTAGTGCAG”, the binding signal is 8280 fluorescence intensity (a.u.). To “TCTGCATGATTCCTTGGTTTCTTTTTTTACACATTTACTTCGGAGTCACCTAGTGCAG” belongs 10500 fluorescence intensity (a.u.). As for “TTTTTATATACCGGTAAATATCCGCTACCGTATTCGTTCCCGGAGTCACCTAGTGCAG”, the binding signal was 10200 fluorescence intensity (a.u.). On to “GTTAACTTTTTAGAACATGTTTGACCGTTCGTCTTATTCACGGAGTCACCTAGTGCAG”, for which the binding signal was 8930 fluorescence intensity (a.u.). With “GATTGCTTTGTGGGTGTATGGTTCATCTTCAATGGTTTACCGGAGTCACCTAGTGCAG”, the binding signal is 8030 fluorescence intensity (a.u.). To “ACCCGCCCCTGCTGCTCACCGCTCCAGCCTCCGCTCATCCCGGAGTCACCTAGTGCAG” belongs 8790 fluorescence intensity (a.u.); to “AGCGGTTTCTTGGTTGGGGTTTAGTGTCTGCATTGGATATCGGAGTCACCTAGTGCAG”, 18200 fluorescence intensity (a.u.); to “ATGGTGGGTCTTTTGCTTCTATCTTCTTCTATGCATGAAACGGAGTCACCTAGTGCAG”, 10400 fluorescence intensity (a.u.). Take “TTCTTTGTTGGATTGATGATCGCTTTTGTGTGGGAGAGGTCGGAGTCACCTAGTGCAG”: the binding signal was 9380 fluorescence intensity (a.u.). Consider “AACGTACTAATGCATGACACCGTTGACTTTTTTTCAACGTCGGAGTCACCTAGTGCAG”, for which the binding signal was 40400 fluorescence intensity (a.u.).

Consider “AGGTGGTGTTTGGTTGGAGGGGCTAAAGTGGGGCTAAACTCGGAGTCACCTAGTGCAG”, for which the binding signal is 20000 fluorescence intensity (a.u.). As to “ACGTTAGTTAAAAAGTCAACGGCGTCATCCATTAAAATACCGGAGTCACCTAGTGCAG”, the binding signal is 8900 fluorescence intensity (a.u.).

In the case of “ACAACGCATTTCCATTTCTACTCTGCCCCTGGTAAATTACCGGAGTCACCTAGTGCAG”, the binding signal is 12400 fluorescence intensity (a.u.). As for “GTCACCCTTCACCACGGCCATCTTCTCCTCGCTCGCCGTCCGGAGTCACCTAGTGCAG”, the binding signal was 11200 fluorescence intensity (a.u.).
